Measurements published in the supplement of paper PMC10849652.
About 7,900 targets were measured; listed, in parts, are those with a hit and a random draw of the rest. About 0.6% of all pairs of compound and target were hits.

How the values were obtained:
Assay in all cases: log2 fold change, soluble protein after heating vs DMSO (PISA); higher = thermal stabilisation; K562 cells, 10 uM, 30 min; active = over 0.2 and 3.5 SD of the protein, either way, in both replicates (recomputed)
erlotinib = compound: C#Cc1cccc(Nc2ncnc3cc(OCCOC)c(OCCOC)cc23)c1 [erlotinib]
Procedure, shortened: (§1)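 Values are thermal stability changes relative to control samples and are taken from duplicates. They are stated as log2 fold changes. Before quantification by TMTpro 16plex LC-MS/MS with equalised channel sums, K562 cells at 2×10^6 cells/mL were treated with 10 μM compound for 30 min, heated in aliquots for 3 min across 48°C-58°C, pooled, extracted in PBS with 0.5% NP-40 at 4°C, and centrifuged at 21,000xg for 90 min to give the soluble supernatant.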

[1] = compound: C/C(=N\NC(=O)C1=CC(=CC=C1)S(=O)(=O)N2CCOCC2)/C3=C(C=CC(=C3)Cl)O
Procedure, shortened: as §1

[2] = compound: C1=CC(=C(C=C1Cl)C2=NC3=NC=CN=C3C(=N2)NC4=CC=NC=C4)F
Procedure, shortened: as §1

[3] = compound: C1=CC(=CC=C1C2=NC3=C(N2)C=C(C=C3)C(=O)N)OC4=CC=C(C=C4)Cl
Procedure, shortened: as §1

[4] = compound: C1=CC2=C(C=CC(=C2)/C=C\3/C(=O)NC(=NCC4=CC=CS4)S3)N=C1
Procedure, shortened: as §1

[5] = compound: C1=CC2=NC=CN=C2C=C1/C=C/3\C(=O)NC(=O)S3
Procedure, shortened: as §1

[6] = compound: C1=CC=C(C=C1)C2=NC(=C(N2)C3=CC=NC=C3)C4=CC(=C(C=C4)Cl)O
Procedure, shortened: as §1

[7] = compound: C1=CC=C2C(=C1)C3=NNC4=CC=CC(=C43)C2=O
Procedure, shortened: as §1

[8] = compound: C1CCN(C1)C(=O)NC2=CC=CC(=C2)NC3=NC=C(C(=N3)NCCC4=CN=CN4)Br
Procedure, shortened: as §1

[9] = compound: C1CN(CCC1(CC2=CC=C(C=C2)Cl)N)C3=NC=NC4=C3C=CN4
Procedure, shortened: as §1

Measured: log2 fold change

KLHDC4 (UniProt Q8TBB5)
inactive: erlotinib -0.066 | [1] -0.075 | [2] -0.174 | [3] -0.013 | [4] 0.077 | [5] -0.123 | [6] -0.081 | [7] 0.07 | [8] -0.113 | [9] 0.119

KHDC4 (UniProt Q7Z7F0)
inactive: erlotinib -0.005 | [1] 0.14 | [2] 0.009 | [3] -0.058 | [4] 0.089 | [5] 0.084 | [6] 0.074 | [7] -0.041 | [8] -0.042 | [9] 0.025

LUC7L (UniProt Q9NQ29)
inactive: erlotinib -0.084 | [1] 0.043 | [2] -0.092 | [3] 0.114 | [4] -0.062 | [5] -0.003 | [6] -0.105 | [7] -0.016 | [8] -0.016 | [9] -0.035

IL10RB (UniProt Q08334)
inactive: erlotinib 0.05 | [1] -0.089 | [2] -0.106 | [3] 0.053 | [4] 0 | [5] -0.03 | [7] 0.029 | [8] 0.037 | [9] 0.075

MBLAC1 (UniProt A4D2B0)
inactive: erlotinib 0.074 | [1] -0.042 | [3] 0.026 | [4] 0.036 | [5] 0.019 | [6] 0.002 | [7] -0.024

LYN (UniProt P07948)
inactive: erlotinib -0.073 | [1] 0.044 | [2] -0.171 | [3] 0.007 | [4] 0.005 | [5] -0.028 | [6] -0.014 | [7] -0.253 | [8] 0.035 | [9] -0.015

KXD1 (UniProt Q9BQD3)
inactive: erlotinib 0.069 | [1] 0.018 | [2] 0.011 | [3] -0.005 | [4] 0.083 | [5] 0.024 | [6] 0.01 | [7] 0.018 | [8] 0.022 | [9] 0.036

ILK (UniProt Q13418)
inactive: erlotinib 0 | [1] -0.119 | [2] -0.086 | [3] 0.016 | [4] 0.091 | [5] 0.002 | [6] -0.056 | [7] -0.056 | [8] 0.068 | [9] 0.008

MGST1 (UniProt P10620)
Chain of UniProt P10620 (P10620 whole entry, looked up): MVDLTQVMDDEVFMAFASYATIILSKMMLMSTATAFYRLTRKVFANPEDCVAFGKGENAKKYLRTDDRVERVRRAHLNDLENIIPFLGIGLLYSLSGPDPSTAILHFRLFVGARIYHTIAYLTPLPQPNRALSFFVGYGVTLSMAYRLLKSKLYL
inactive: erlotinib -0.032 | [1] -0.037 | [2] 0.063 | [3] 0.021 | [4] 0.02 | [5] 0.038 | [6] 0.024 | [7] -0.057 | [8] -0.004 | [9] -0.049

MAP4K5 (UniProt Q9Y4K4)
inactive: erlotinib -0.001 | [1] 0.057 | [2] 0.05 | [3] 0.051 | [4] 0.143 | [5] -0.025 | [6] -0.039 | [8] -0.083 | [9] 0.152

MAP3K20 isoform 2 (UniProt Q9NYL2)
inactive: erlotinib -0.002 | [1] -0.128 | [2] 0.051 | [3] 0.052 | [4] -0.091 | [7] -0.168 | [8] -0.004 | [9] 0.007

LPCAT3 (UniProt Q6P1A2)
inactive: erlotinib -0.062 | [1] 0.028 | [2] 0.032 | [3] 0.07 | [4] 0.152 | [5] 0.071 | [6] 0.211 | [7] 0.014 | [8] 0.059 | [9] 0.002

LRRFIP1 isoform 4 (UniProt Q32MZ4)
inactive: erlotinib -0.122 | [2] -0.121 | [3] -0.006 | [4] -0.045 | [7] 0.072
active: [1] -1.2

MAGED1 isoform 2 (UniProt Q9Y5V3)
Chain of UniProt Q9Y5V3 (Q9Y5V3 whole entry, looked up): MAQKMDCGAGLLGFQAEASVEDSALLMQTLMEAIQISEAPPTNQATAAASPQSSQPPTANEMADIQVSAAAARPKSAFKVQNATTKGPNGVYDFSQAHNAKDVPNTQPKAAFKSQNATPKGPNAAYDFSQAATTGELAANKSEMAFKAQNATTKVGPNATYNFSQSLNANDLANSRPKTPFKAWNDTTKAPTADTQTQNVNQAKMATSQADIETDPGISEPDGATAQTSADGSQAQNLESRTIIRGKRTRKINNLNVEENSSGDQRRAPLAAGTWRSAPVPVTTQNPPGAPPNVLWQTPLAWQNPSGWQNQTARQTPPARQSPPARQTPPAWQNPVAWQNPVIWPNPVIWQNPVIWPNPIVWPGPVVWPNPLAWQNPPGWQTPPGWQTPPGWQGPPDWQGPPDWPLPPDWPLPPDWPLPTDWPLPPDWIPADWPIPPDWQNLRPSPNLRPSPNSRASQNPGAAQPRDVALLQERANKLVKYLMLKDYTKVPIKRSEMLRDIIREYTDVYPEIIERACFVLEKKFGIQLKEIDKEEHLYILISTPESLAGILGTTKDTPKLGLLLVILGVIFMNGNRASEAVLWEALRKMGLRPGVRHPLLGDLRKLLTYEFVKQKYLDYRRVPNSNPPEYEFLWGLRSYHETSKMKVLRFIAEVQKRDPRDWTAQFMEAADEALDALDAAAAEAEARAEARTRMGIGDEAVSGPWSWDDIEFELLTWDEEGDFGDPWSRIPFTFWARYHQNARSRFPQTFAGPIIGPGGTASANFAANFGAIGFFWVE
inactive: erlotinib 0.024 | [1] 0.044 | [2] -0.311 | [3] -0.059 | [4] -0.064 | [7] -0.012

LYN isoform 2 (UniProt P07948)
inactive: erlotinib -0.387 | [1] 0.117 | [2] -0.234 | [3] -0.152 | [4] 0.146 | [7] -0.163

MED17 (UniProt Q9NVC6)
inactive: erlotinib 0.017 | [1] 0.064 | [2] -0.077 | [3] 0.072 | [4] -0.083 | [6] 0.094 | [7] -0.034 | [8] -0.194 | [9] -0.047

LGALS8 isoform 2 (UniProt O00214)
inactive: erlotinib -0.011 | [1] -0.034 | [2] -0.282 | [3] 0.062 | [4] -0.038 | [5] -0.059 | [7] 0.036 | [8] 0.043 | [9] 0.039

IKZF1 isoform 2 (UniProt Q13422)
active: [8] -0.38
inactive: erlotinib 0.017 | [3] -0.006 | [5] 0.046 | [6] 0.047 | [9] -0.016

MAML1 (UniProt Q92585)
Chain of UniProt Q92585 (Q92585 whole entry, looked up): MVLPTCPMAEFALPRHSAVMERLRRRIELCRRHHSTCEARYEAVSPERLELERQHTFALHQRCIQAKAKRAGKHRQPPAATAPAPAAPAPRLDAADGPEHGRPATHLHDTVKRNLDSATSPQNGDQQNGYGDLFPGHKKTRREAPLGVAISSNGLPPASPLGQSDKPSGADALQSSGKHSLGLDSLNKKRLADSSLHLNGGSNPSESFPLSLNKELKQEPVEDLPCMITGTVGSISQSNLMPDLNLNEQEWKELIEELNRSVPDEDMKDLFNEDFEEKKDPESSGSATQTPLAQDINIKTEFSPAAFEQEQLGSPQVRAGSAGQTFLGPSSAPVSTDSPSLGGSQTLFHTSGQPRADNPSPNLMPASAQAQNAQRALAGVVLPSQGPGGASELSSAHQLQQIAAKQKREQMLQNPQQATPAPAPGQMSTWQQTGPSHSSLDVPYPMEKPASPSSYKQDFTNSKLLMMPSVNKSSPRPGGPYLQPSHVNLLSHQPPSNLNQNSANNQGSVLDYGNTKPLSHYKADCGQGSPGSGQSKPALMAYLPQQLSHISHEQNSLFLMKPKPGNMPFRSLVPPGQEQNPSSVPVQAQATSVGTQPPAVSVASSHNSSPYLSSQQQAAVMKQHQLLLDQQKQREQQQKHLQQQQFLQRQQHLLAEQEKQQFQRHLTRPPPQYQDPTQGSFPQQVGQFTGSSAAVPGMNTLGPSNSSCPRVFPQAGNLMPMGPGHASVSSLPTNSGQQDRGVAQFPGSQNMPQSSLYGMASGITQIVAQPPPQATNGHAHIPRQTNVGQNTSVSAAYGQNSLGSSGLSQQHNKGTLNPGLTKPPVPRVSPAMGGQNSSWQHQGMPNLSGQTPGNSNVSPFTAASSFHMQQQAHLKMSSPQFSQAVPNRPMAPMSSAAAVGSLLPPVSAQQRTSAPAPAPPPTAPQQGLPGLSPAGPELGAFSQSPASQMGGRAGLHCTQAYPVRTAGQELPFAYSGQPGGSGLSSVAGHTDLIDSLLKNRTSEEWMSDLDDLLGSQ
inactive: erlotinib 0.369 | [2] 0.004 | [3] 0.082 | [6] -0.004

MAP2K5 (UniProt Q13163)
inactive: [1] 0.021 | [4] 0.277 | [6] 0.145 | [7] -0.036

MAPK7 (UniProt Q13164)
inactive: [1] 0.095 | [2] 0.02 | [4] 0 | [7] 0.14

MED25 isoform 3 (UniProt Q71SY5)
Chain of UniProt Q71SY5 (Q71SY5 whole entry, looked up): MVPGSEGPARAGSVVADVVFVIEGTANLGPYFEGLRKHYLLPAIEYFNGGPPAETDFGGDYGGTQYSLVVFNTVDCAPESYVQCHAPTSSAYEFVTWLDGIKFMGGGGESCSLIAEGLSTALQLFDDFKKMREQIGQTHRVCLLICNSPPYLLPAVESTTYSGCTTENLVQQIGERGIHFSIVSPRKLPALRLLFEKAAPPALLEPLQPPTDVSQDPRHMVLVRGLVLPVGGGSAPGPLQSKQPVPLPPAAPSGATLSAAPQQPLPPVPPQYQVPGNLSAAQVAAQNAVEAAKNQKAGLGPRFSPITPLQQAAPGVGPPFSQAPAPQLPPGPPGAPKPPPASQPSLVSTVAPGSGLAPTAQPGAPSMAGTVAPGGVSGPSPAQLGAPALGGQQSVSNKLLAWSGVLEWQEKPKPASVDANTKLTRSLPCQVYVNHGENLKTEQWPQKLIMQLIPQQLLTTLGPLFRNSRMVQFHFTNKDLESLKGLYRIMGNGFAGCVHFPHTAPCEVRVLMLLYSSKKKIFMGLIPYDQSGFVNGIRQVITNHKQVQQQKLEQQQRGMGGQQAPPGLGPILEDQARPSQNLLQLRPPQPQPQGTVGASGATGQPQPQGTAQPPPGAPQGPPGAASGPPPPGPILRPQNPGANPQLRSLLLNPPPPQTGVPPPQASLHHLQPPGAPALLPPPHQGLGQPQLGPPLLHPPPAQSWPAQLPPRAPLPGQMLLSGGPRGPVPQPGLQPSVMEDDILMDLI
inactive: erlotinib -0.038 | [1] 0.026 | [3] 0.005 | [4] 0.048 | [5] -0.031 | [6] 0.062 | [7] 0.057 | [8] 0.057 | [9] 0.07

MCM10 (UniProt Q7L590)
inactive: erlotinib -0.066 | [2] 0.205 | [3] 0.039 | [5] -0.054 | [8] -0.153 | [9] 0.125

MED29 (UniProt Q9NX70)
Chain of UniProt Q9NX70 (Q9NX70 whole entry, looked up): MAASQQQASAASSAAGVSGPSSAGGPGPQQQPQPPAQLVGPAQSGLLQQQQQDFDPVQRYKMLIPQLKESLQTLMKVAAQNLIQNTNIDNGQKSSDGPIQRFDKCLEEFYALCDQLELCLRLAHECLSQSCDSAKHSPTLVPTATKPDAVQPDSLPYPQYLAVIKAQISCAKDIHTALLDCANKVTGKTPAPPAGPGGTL
inactive: erlotinib -0.016 | [1] 0.008 | [3] 0.062 | [4] -0.089 | [7] -0.015

KCNK5 (UniProt O95279)
inactive: erlotinib -0.101 | [2] -0.128 | [3] 0.077 | [5] 0.095

ING5 (UniProt Q8WYH8)
inactive: erlotinib 0.273 | [3] -0.119 | [8] 0.003 | [9] 0.286

LRRCC1 (UniProt Q9C099)
inactive: [4] 0.088 | [6] 0.257 | [7] 0.123 | [8] 0.121 | [9] 0.101
active: [1] -0.671

IPP (UniProt Q9Y573)
inactive: [1] 0.091 | [4] 0.083 | [5] -0.17 | [7] 0.139

MFAP3 (UniProt P55082)
inactive: [1] 0.202 | [2] -0.021 | [4] 0.029 | [5] -0.106 | [7] -0.142 | [8] -0.088 | [9] 0.064

IGFBP3 isoform 2 (UniProt P17936)
Chain of UniProt P17936 (P17936 whole entry, looked up): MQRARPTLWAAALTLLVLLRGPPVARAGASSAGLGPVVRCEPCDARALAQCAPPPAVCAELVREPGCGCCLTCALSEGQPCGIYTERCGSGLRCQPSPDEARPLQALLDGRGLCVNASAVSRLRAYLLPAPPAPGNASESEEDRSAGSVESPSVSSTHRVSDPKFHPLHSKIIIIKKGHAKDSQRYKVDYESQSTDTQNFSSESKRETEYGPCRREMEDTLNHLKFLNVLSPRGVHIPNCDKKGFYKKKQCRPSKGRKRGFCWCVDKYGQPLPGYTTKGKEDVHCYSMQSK
inactive: [1] -0.18 | [2] -0.094 | [4] 0.049 | [7] -0.172 | [8] 0.032 | [9] -0.057

IGFBP6 (UniProt P24592)
Chain of UniProt P24592 (P24592 whole entry, looked up): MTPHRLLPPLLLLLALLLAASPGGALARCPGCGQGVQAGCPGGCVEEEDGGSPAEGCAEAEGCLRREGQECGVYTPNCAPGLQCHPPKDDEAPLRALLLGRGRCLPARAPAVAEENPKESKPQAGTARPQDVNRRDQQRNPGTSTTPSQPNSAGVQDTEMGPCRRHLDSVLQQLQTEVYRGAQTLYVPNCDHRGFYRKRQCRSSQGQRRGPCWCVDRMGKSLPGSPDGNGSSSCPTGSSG
inactive: [1] -0.215 | [4] 0.057 | [6] 0.131 | [7] -0.19

KIF21A (UniProt H0YI78)
inactive: erlotinib 0.077 | [3] -0.137 | [6] 0.1

MAGEA8 (UniProt P43361)
inactive: erlotinib 0.033 | [1] 0.038 | [3] -0.075 | [4] -0.04 | [5] 0.132 | [6] -0.028 | [7] -0.098 | [8] 0.052 | [9] 0.099

IKZF1 (UniProt R9R4D9)
inactive: [8] -0.055 | [9] -0.13

MAPK11 (UniProt Q15759)
inactive: erlotinib 0.169 | [3] -0.28 | [6] 0.744 | [8] -0.56 | [9] 0.309

MAPRE3 isoform 2 (UniProt Q9UPY8)
Chain of UniProt Q9UPY8 (Q9UPY8 whole entry, looked up): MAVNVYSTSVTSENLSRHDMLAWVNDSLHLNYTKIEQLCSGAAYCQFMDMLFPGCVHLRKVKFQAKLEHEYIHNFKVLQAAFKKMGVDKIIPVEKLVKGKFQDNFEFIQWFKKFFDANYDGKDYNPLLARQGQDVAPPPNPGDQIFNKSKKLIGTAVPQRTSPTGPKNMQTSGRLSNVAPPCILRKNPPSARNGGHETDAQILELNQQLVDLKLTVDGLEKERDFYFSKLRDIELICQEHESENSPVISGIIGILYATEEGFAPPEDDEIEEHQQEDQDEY
inactive: [1] -0.003 | [4] -0.18 | [7] -0.073 | [8] 0.012 | [9] -0.097

KIZ (UniProt Q2M2Z5)
inactive: [1] 0.018 | [4] 0.077 | [6] 0.103 | [7] -0.01

ITPRID2 (UniProt P28290)
Chain of UniProt P28290 (P28290 whole entry, looked up): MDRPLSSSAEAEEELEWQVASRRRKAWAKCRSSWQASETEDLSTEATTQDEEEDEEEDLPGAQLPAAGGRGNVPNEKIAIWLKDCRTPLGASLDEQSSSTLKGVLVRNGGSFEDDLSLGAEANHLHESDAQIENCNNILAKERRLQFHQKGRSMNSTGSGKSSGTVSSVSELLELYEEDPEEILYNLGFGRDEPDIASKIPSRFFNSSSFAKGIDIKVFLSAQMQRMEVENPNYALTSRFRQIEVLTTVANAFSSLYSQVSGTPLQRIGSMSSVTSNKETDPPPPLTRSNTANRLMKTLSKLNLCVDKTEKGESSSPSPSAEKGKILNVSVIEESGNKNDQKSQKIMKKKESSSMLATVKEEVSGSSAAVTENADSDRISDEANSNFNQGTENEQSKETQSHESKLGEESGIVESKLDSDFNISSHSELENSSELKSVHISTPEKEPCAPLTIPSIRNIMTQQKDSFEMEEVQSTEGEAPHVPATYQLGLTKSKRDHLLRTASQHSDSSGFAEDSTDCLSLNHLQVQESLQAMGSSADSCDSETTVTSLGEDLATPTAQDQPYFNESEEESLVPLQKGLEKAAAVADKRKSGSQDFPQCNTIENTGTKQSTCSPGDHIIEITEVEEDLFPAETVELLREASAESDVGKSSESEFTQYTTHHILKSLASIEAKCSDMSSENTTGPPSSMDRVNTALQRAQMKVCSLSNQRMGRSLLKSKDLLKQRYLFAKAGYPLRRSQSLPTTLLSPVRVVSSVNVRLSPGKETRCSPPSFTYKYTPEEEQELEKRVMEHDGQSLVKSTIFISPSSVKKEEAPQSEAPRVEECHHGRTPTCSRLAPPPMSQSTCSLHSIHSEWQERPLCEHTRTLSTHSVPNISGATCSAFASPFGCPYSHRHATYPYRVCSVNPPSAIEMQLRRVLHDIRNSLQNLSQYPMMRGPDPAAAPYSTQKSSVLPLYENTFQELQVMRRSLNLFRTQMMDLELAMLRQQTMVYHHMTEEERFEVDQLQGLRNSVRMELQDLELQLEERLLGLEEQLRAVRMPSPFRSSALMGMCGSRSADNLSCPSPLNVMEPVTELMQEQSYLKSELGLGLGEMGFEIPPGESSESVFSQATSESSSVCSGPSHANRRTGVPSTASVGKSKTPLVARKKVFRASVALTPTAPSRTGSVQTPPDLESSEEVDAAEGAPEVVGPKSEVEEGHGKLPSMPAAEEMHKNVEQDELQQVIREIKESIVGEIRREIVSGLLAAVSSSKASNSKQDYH
inactive: erlotinib 0.022 | [2] -0.133 | [3] -0.268 | [6] -0.213

LAPTM4B (UniProt Q86VI4)
inactive: erlotinib -0.074 | [3] -0.054 | [5] 0.093

LSR isoform 3 (UniProt Q86X29)
inactive: [8] -0.169 | [9] 0.25

MAPK14 (UniProt Q16539)
active: [6] 1.04
inactive: erlotinib 0.238 | [1] 0.106 | [3] -0.116 | [4] -0.054 | [5] 0.001 | [7] 0.174 | [8] 0.051 | [9] -0.072

LDLRAP1 (UniProt Q5SW96)
inactive: erlotinib -0.017 | [3] 0.252 | [5] 0.199 | [6] -0.118

LOX (UniProt P28300)
inactive: erlotinib -0.245 | [3] 0.315 | [5] 0.038

JAK3 (UniProt P52333)
inactive: erlotinib -0.178 | [2] 0.062 | [3] -0.013 | [5] 0.021 | [6] -0.207 | [8] 0.059 | [9] -0.024

MAP4K2 (UniProt Q12851)
inactive: [5] -0.122 | [8] -0.413 | [9] -0.172
